VLA-4 inh: inhibition in human VLA-4 binding assay, primary screen, VLA-4 allosteric modulator project, MLPCN library, flow cytometry, VLA-4 expressing cells; Integrin alpha-4 (Homo sapiens), P13612; ligand binding flow cytometry; AID 2557, 2010; inhibition, % (about 7 µM as worked out from the volumes in the protocol); 330,000 compounds, 0.2% hits; in the data active = inhibition above about 50%
Platelet DG rel: inhibitors of platelet dense granule secretion, primary screen, cell-based, MLPCN, human platelets; inhibition, %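 (compounds screened at 7.5 µM in platelet-rich plasma)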; human platelet-rich plasma, SFLLRN dense granule ATP release, luminescence; 300,000 compounds, 0.22% hits;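 active = mean replicate score, as percent of positive control, at or above 50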
CHT PAM: CHT positive allosteric modulators, primary screen, cell-based, membrane potential dye, choline EC20. High affinity choline transporter 1 (Homo sapiens), Q9GZV3. CHT-expressing cells; hits give high values; LV-AA mutant CHT in HEK293 cells. B-score at 10 µM. 310,000 compounds, 0.49% hits. AID 488977, 2010;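 active = initial fluorescence not abnormally high and integrated response B-score, plate-corrected, over 3 SD above library mean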
AI-2 QS mod: Vibrio harveyi AI-2 quorum sensing modulators, primary screen, JMH597 strain, luminescence/OD600 ratio. 300,000 compounds, 0.4% hits. Vibrio harveyi JMH597 AI-2 luminescence/OD600 ratio, 9 h; hits give low values; strain lacks LuxN and CqsS sensors; 0 = neutral-control median. activity change, % at 7.5 µM. AID 2094, 2009; in the data active = activity change below about -75%, passing the limit was not always enough;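 note: luminescence divided by OD600 gain over 9 h not by final OD600 alone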
CHT inh: inhibitors of human choline transporter CHT; High affinity choline transporter 1 (Homo sapiens), Q9GZV3; 310,000 compounds, 0.86% hits; CHT-expressing cells, membrane potential dye, choline response; hits give low values; AID 488975, 2010; B-score at 10 µM;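 active = B-score over 3 SD under the library average, and starting fluorescence ratio not unusually high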;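 note: choline stimulus applied at its EC90 after an EC20 pre-addition; B-score computed on integrated fluorescence ratio after choline addition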
HIF act: HIF pathway transcriptional activators, primary screen, cell-based, U2OS HRE-luciferase, luminescence | activation, % at 7.5 µM (by protocol) | 300,000 compounds, 0.32% hits | U2OS HRE-luciferase reporter; normalized: DMSO 0%, desferrioxamine 100%;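 active = mean activation of at least 10% of the iron chelator positive control signal, with at least half of replicates also reaching 10%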
CHT block conf: CHT inhibitors, confirmation, cell-based, membrane potential dye, duplicate. shares compounds with CHT inh. CHT-expressing cells, choline membrane potential dye; LV-to-AA substituted CHT, HEK293 cells. CHT activity remaining % of control (hits give low values), % at 10 µM. 2,400 compounds, 70% hits;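 active = choline transporter activity left, mean of duplicates at 10 µM, below buffer-only control mean minus 3 SD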;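 note: depolarization triggered by choline at its EC90 following an EC20 pre-addition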
HEK293 MPD ctr: membrane potential effects in parental HEK293, counter-screen for CHT inhibitor project, cell-based, membrane potential dye; shares compounds with CHT inh; choline response; active = decrease or increase beyond buffer ±3SD; membrane potential ratio readout (active if shifted either direction beyond buffer ±3SD; no single direction) at 10 µM; 2,400 compounds, 4% hits; AID 493222, 2011;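 note: parental cells lack the transporter so any hit is non-specific; ratio is peak minus trough fluorescence over baseline after EC90 choline challenge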
Of the large screens only hits and unclear results are named; the others gave an inactive call (follow-up assays come after a bar, where shown). The list is not random: actives were taken first. Their share in the collection is about 2.2%.

CC(OC(=O)c1ccccc1C(=O)N(C)C1CCCCC1)C(=O)NC1(C#N)CCCCC1 (stereo not drawn)	none (no result: Platelet DG rel, CHT PAM, AI-2 QS mod, CHT inh, HIF act)
O=C(COC(=O)CCCSc1nc2ccccc2[nH]1)NC(=O)NC1CCCC1	CHT inh -7.3 | CHT block conf 62% | HEK293 MPD ctr inactive
CC(C)(C)C(=O)NC(=S)NNC(=O)C(c1ccccc1)c1ccccc1	CHT inh -6.6 | CHT block conf 36% | HEK293 MPD ctr inactive
CSc1ncc(-c2ccc(Cl)cc2)[nH]1	none
FC(F)(F)c1cccc(OCc2nnc3n2CCC3)c1	none
O=C(N1CCOCC1)N(CCN1CCOCC1)Cc1cccc2ccccc12	none
CCOC(=O)N1CCN(C(=O)CCCn2nnnc2CN2CCC(C)CC2)CC1	none
CCOc1ccccc1C(C(=O)NC1CCCC1)N(C(=O)c1csnn1)C1CC1 (stereo not drawn)	none (no result: AI-2 QS mod)
c1ccc(-c2ccccc2OCc2nnc3n2CCC3)cc1	CHT inh -5.3 | CHT block conf 60% | HEK293 MPD ctr inactive
Cc1nnc(SCCn2c(N3CCC(Cc4ccccc4)CC3)nc3c2c(=O)[nH]c(=O)n3C)s1	none
Cc1nc([N+](=O)[O-])c(Br)n1Cc1ccccc1	CHT inh -10 | CHT block conf 61% | HEK293 MPD ctr inactive
Cc1cc(C(=O)N/N=C/c2ccc([N+](=O)[O-])o2)c(C)o1	none
COc1cc(C(=O)N2CCCN(c3nc4cc(C)ccc4cc3C#N)CC2)cc(OC)c1OC	none
O=C(COC(=O)/C=C/c1ccccc1)NCCc1ccc(F)cc1	none (no result: Platelet DG rel, CHT PAM, AI-2 QS mod, CHT inh, HIF act)
Cc1ccc(C(=O)N/C(=C\c2cccs2)c2nc3ccccc3[nH]2)cc1	CHT inh -5 | CHT block conf 64% | HEK293 MPD ctr inactive
O=C(Nc1ccccc1C(=O)NCCCN1CCOCC1)c1ccc(F)cc1	CHT inh -7.94 | CHT block conf 37.6% | HEK293 MPD ctr inactive
Cc1[nH]nc2c1-c1nc3ccccc3nc1C(C)(C)C2	CHT inh -5 | CHT block conf inactive | HEK293 MPD ctr inactive
Cc1ccc(SCc2ccc(C(=O)N3CCCC3)cc2)cc1	none
COc1ccccc1NC(=S)NCCN1CCOCC1	CHT inh -8.3 | CHT block conf inactive | HEK293 MPD ctr inactive
Cc1ccc(S(=O)(=O)/N=C2\C=C(Nc3cccc(C(=O)O)c3)C(=O)c3ccccc32)cc1	CHT inh -5.9 | CHT block conf 41% | HEK293 MPD ctr 2.5
COC(=O)Cn1ccc(-c2ccc(Cl)cc2)c(C#N)c1=O	none
Cc1ccc(-c2csc3nc(SCC(=O)Nc4ccc(Cl)c(C(=O)O)c4)[nH]c(=O)c23)cc1	CHT inh -5.62 | CHT block conf 67.2% | HEK293 MPD ctr inactive
CC(C)(C)c1ccc(S(=O)(=O)/N=C2\C=C(NS(=O)(=O)c3ccccc3)C(=O)c3ccccc32)cc1	CHT inh -8.7 | CHT block conf 40% | HEK293 MPD ctr inactive
CC1=C/C(=N\OS(=O)(=O)c2ccccc2)C(C)=CC1=O	CHT inh -6 (no result: Platelet DG rel, AI-2 QS mod, HIF act) | CHT block conf 50% | HEK293 MPD ctr inactive
Cc1ccc(C)c(OCC(=O)Nc2ccccc2C(=O)NC2CC2)c1	none
Cc1ccccc1-n1c(SCC(=O)N2CCOCC2)nc(O)c(Cc2ccccc2)c1=O	none
COc1cc(CCCN2CCNC[C@H]2Cc2cccc3ccccc23)cc(OC)c1OC	none (no result: Platelet DG rel, CHT PAM, AI-2 QS mod, CHT inh, HIF act)
COc1cc(C)ccc1OCc1cc(C(=O)N(Cc2c(C)nn(C)c2C)C2CC2)no1	none
N#C/C(=N\Nc1ccc([N+](=O)[O-])cc1)C(N)=S	CHT inh -9.42 | CHT block conf -9.8% | HEK293 MPD ctr inactive
COc1ccccc1NC(=O)CSc1nccn1Cc1ccccc1	none
C=CC[C@H]1CC(Cc2ccccc2)=C[C@H](CC=C)N1	CHT inh -8.6 | CHT block conf -13% | HEK293 MPD ctr -17
Cc1c(/C=N\NC(=O)c2ccc([N+](=O)[O-])cc2)cnn1C	CHT inh -7.7 | CHT block conf inactive | HEK293 MPD ctr inactive
CCc1nnc(NC(=O)CSc2nc3c(c(=O)n2C)SC(C)C3)s1 (stereo not drawn)	none
N/C(CN1CCCC1=O)=N\OC(=O)c1ccc(Cl)cc1	none
Cc1[nH]c(C)c(S(=O)(=O)N2CCN(c3ccc(Cl)cc3)CC2)c1C(=O)N1CCCC1	none (no result: HIF act)
COc1ccccc1CNC(=O)[C@H](Cc1c[nH]c2ccccc12)NC(=O)[C@@H]1Cc2ccccc2CN1	none
CCn1c(/C=C/c2cc[n+](C)cc2)nc2ccccc21	none
CCCCn1nc2cc(C(=O)NCCc3cccs3)ccc2c1OCC	CHT inh -9.2 | CHT block conf 24% | HEK293 MPD ctr inactive
O=C(N/N=C/c1cccs1)c1n[nH]c2c1CCCC2	CHT inh -6.02 | CHT block conf inactive | HEK293 MPD ctr inactive
Cn1c(-c2ccc(F)cc2)cnc1NCc1ccccc1	CHT inh -5 | CHT block conf inactive | HEK293 MPD ctr inactive
CCC1CCc2sc(C(=O)NCC3CCCO3)cc2C1 (stereo not drawn)	none (no result: Platelet DG rel, CHT PAM, AI-2 QS mod, CHT inh, HIF act)
Cc1nnsc1C(=O)N/N=C/c1ccccc1	none
O=C(NC1CC1)C1=C[C@H](c2csc3ccccc23)C[C@H](OCc2ccc(CO)cc2)O1	CHT inh -5.2 | CHT block conf 56% | HEK293 MPD ctr inactive
O=C(NN1C(=O)/C(=C/c2cccc(O)c2)SC1=S)c1ccccc1O	CHT inh -5.23 | CHT block conf 67.8% | HEK293 MPD ctr inactive
CN1CCN(C(=O)CCN2C(=O)S/C(=C/c3ccc(Cl)cc3)C2=O)CC1	CHT inh -6.47 | CHT block conf 50.4% | HEK293 MPD ctr inactive
